FMDV inh: antivirals against foot and mouth disease virus; FMDV antiviral cell-based qHTS; Potency, µM (highest dose often 57.9 µM), inactives show top-dose activity change, negative = inhibition, actives largely listed as inhibitors; hit rate 1.2% among 410,000; calls by dose curve; tested in HEK293T cells; also: read-out not given here; potency is read from the fitted curve at half-maximal effect; % is scaled to controls: 0 for no effect and ±100 for the full control effect; nearly all actives have a fitted effect of over 45% in size
MARV entry inh: blocks Marburg virus binding to or entry into cells; AID 540276; Marburg virus pseudotyped entry inhibition, cell reporter; hit rate 1.8% among 300,000; Potency, µM (highest dose often 37.8 µM), for the others: top-dose activity change, negative = inhibition, usual class: inhibitors; calls by dose curve; tested in HEK293 cells; also: potency is read from the fitted curve at half-maximal effect; % is scaled to controls: 0 for no effect and ±100 for the full control effect
Lassa entry inh: inhibitors of Lassa virus binding or cell entry; Lassa virus pseudotype entry inhibition, cell reporter; Potency, µM (titrated, usually from 37.9 µM), for the others: at the top dose activity change, negative = inhibition, most hits filed as inhibitors; hit rate 1.2% among 300,000; calls by dose curve; tested in HEK293 cells; also: potency is read from the fitted curve at half-maximal effect; % is scaled to controls: 0 for no effect and ±100 for the full control effect; nearly all actives have a fitted effect of over 50% in size
HCV inhibitor: blocks hepatitis C virus. Huh7.5.1 HCVcc-Cre infection, luciferase reporter, 44 h. Potency, µM (series often up to 41.8 µM), for inactives: top-dose activity change, negative = inhibition, hits mostly inhibitors. hit rate 3.4% among 340,000; active = well fitted inhibition curve with a large enough effect; inconclusive = small, poorly fitted or top-dose-only effect, or another doubt; inactive = no such curve, though single readings can be large or run the other way; also: potency is read from the fitted curve at half-maximal effect; % is scaled to controls: 0 for no effect and ±100 for the full control effect
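A cell-based infection assay in which seeded cells (1,000 per well) receive test compound after 4 h, are inoculated with HCVcc-Cre at approximately 0.5 moi, and are incubated 44 h before luminescence detection.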
HCMV antiviral: blocks human cytomegalovirus replication. HFF cells, HCMV-luciferase reporter, 72 h; stronger effect = lower value. activity change, negative = inhibition, % at 57.5 µM. hit rate 4.5% among 410,000. AID 1259415; in the data active = activity change below about -60%; inconclusive = no clear call, values can overlap the other calls; inactive = above about -39%; also: % is scaled to controls: 0 for no effect and ±100 for the full control effect
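Screen run at 2 compound doses on HFFs infected with reporter HCMV, MOI 1 PFU/cell. Luciferase activity from cell lysates at 72 h post infection gave inhibition relative to buffer-only and Salinomycin wells.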
SARS PLpro yeast: inhibitors of SARS-CoV papain-like protease in yeast | S. cerevisiae expressing SARS-CoV PLpro, growth rescue | Potency, µM (doses to about 32.9 µM), for inactives: at the highest dose activity, positive = growth rescue, most hits filed as activators | hit rate 0.19% among 330,000; calls by dose curve; also: potency is read from the fitted curve at half-maximal effect; 0% is about no effect; nearly all actives have a fitted effect of over 55% in size
* marks the source's active call; other numbers are inactive results; ? = inconclusive; nt = no result given; [ ] = dose if it differs, or a comment. Only some compounds are listed: those with a hit (about 8% of all), similar ones and a draw of the others.

SMILES	FMDV inh	MARV entry inh	Lassa entry inh	HCV inhibitor	HCMV antiviral	SARS PLpro yeast
COc1cc(/C=C(\C#N)c2nc3ccc(C)cc3[nH]2)ccc1OCc1ccc(C)cc1	0%	nt	?	nt	3	nt
Fc1ccc(CNC(=S)Nc2cccc(Cl)c2)cc1	4%	-15%	?	?	?	-17%
Cc1cnc(SCC2CCCO2)nc1C1CCCN(Cc2cc3c(cc2Cl)OCO3)C1 (stereo not drawn)	-14%	nt	nt	nt	nt	nt
Cc1ccc(CS(=O)(=O)Cc2ccc(C(=O)NCc3cccs3)o2)cc1	-23%	?	?	-4%	-89*	0%
CN(CC(O)COc1ccc(OCC(O)CN(C)C2CCCCC2)cc1)C1CCCCC1 (stereo not drawn)	-1%	10µM*	?	16µM*	?	nt
CC(C)Oc1ccc(C(=O)Nc2nc3c(s2)CC(C(C)(C)C)CC3)cc1 (stereo not drawn)	?	10%[46.1 µM]	13%[46.1 µM]	nt	?	nt
Cc1cccc(NC(=O)c2cc(S(=O)(=O)N3CCc4ccccc43)ccc2F)c1C	-8%	nt	12%[46.1 µM]	nt	15	nt
CCN1CCc2c(sc(NC(=O)c3ccc(S(=O)(=O)N4CCOCC4)cc3)c2C(N)=O)C1	-9%	nt	nt	6%	-5	3%
COc1ccccc1NS(=O)(=O)c1ccc(N/N=C(\C)C(C)C)c([N+](=O)[O-])c1	-10%	?	?	?	-61*	-5%
CC(C)c1cc(C(=O)NC(C)c2ccccc2)no1 (stereo not drawn)	-4%	-25%[46.1 µM]	-1%[46.1 µM]	nt	1	nt
COC(=O)[C@@H](CC(C)C)N(Cc1ccccc1)S(=O)(=O)N(Cc1ccccc1)[C@@H](CC(C)C)C(=O)OC	?	nt	nt	26%	?	1%
O=C(CSc1nc(-c2ccc(Cl)cc2)cs1)Nc1cccc([N+](=O)[O-])c1	5%	nt	nt	13µM*	-27	-22%
CC(=O)Oc1ccc(Cl)cc1/C=C/c1ccc2ccccc2n1	8%	?	?	7.9µM*	96	-95%
COCCCNc1ncnc2c1c(-c1ccccc1)cn2-c1ccc(C)c(Cl)c1	?	nt	2%[46.1 µM]	nt	-17	nt
CCc1ccc(C2CC(=O)c3c([nH]c(C(=O)OCC4CCCCC4)c3C)C2)cc1 (stereo not drawn)	-12%	11%[46.1 µM]	2%[46.1 µM]	nt	-5	nt
COc1ccc(S(=O)(=O)N(CC(=O)N2CCN(c3ccccc3)CC2)c2ccccc2)cc1	-22%	0%	?	?	2	-2%
Cc1cccc(-c2cccc(NC(=O)C3CCCN(C(=O)c4cccnc4)C3)c2)c1 (stereo not drawn)	-18%	nt	nt	?	?	-2%
COC(=O)c1cc(C)nc2c1C(=O)C(=O)C=C2N1CCOCC1	3.5µM*	?	?	2.5µM*	-93*	11%
COc1ccc(NC(=O)c2nc[nH]c2C(=O)N2CCN(c3ccccc3)CC2)cc1	-14%	nt	nt	4%	-72*	0%
O=C(/C=C/Nc1ccc(Br)cc1F)c1ccco1	10µM*	1.4µM*	2.2µM*	-6%	-37	-2%
C=CCN(CC=C)c1ncnc2[nH]ncc12	14%	22%[46.1 µM]	23%[46.1 µM]	-5%	-86*	nt
COc1cc(/C=N/NC(=O)COc2ccc(Cl)cc2)ccc1OS(=O)(=O)c1ccc(C)cc1	-25%	?	?	11µM*	7	-8%
CN1c2ccccc2[C@@]2(O)C(=O)[C@@]1(C)[C@@H]1CCC=C[C@H]12	nt	10%[14.2 µM]	?	nt	nt	nt
COc1cccc(NC(=O)c2ccc(-c3nc(COc4ccc(C)cc4)c(C)o3)cc2)c1	0%	nt	?	nt	17	nt
CCCC(=O)N1CCN(c2nc3ccccc3s2)CC1	2%	nt	nt	?	?	12%
SMILES	FMDV inh	MARV entry inh	Lassa entry inh	HCV inhibitor	HCMV antiviral	SARS PLpro yeast
NC(=O)CC(NC(=O)Cc1cccc2ccccc12)c1ccc(NCCc2ccc(F)cc2)c([N+](=O)[O-])c1 (stereo not drawn)	-5%	nt	nt	6%	-67*	2%
COc1ccc(CCCNC(=O)C2Cc3c(-c4cccc(NC(C)=O)c4)ccnc3O2)cc1 (stereo not drawn)	35µM*	nt	nt	nt	-61*	nt
O=C(CSc1nc2ncc(Br)cc2[nH]1)c1cccc([N+](=O)[O-])c1	8%	-24%	-17%	-26%	-2	-18%
CCc1nc(Sc2nnnn2-c2ccccc2)c2c3c(sc2n1)CCCC3	?	2%	?	?	-17	-12%
CCCCc1c(C)nc2c(OC)cccc2c1SCC(=O)O	-15%	1%[46.1 µM]	19%[46.1 µM]	7%	0	2%
Fc1ccccc1/C=C/c1ccc2ccccc2n1	10µM*	?	2.5µM*	-14%	-10	-43%
COc1cccc(C(=O)NCc2nc(-c3cccc(NC(=O)c4ccoc4C)c3)oc2C)c1OC	20µM*	nt	nt	nt	nt	nt
O=C(/C=C/c1ccccc1)/C=C/c1ccccc1	?	9.2µM*	?	?	-73*	-33%
O=C(c1cccs1)N1N=C(c2ccccc2)CC1c1ccccc1O (stereo not drawn)	2%	?	30%[46.1 µM]	-14%	-60*	0%
COc1cc(NC(=O)C2=C(N3CCOCC3)/C(=C\c3ccc(Cl)cc3Cl)CC2)cc(OC)c1OC	14µM*	?	?	?	25	-13%
CCNc1nc(NC(C)C)nc(N(C#N)[C@@H](C)C(=O)N(C)C)n1	nt	6%	nt	nt	nt	nt
COc1ccc(C(=O)OC2CC3CC[C@H](C2)N3C(C)=O)cc1OC (stereo partly drawn)	-13%	nt	nt	nt	nt	nt
Cc1ccc(-c2nnc(N3CCC(C)CC3)c3ccccc23)cc1	?	nt	nt	?	-32	-1%
Nc1c(C(=O)Nc2ccc(C(=O)O)cc2)sc2nc3c(cc12)CCCC3	16µM*	25%[46.1 µM]	?	nt	27	nt
CCn1cc(CCCC(=O)NCc2ccccc2OC)c2ccccc21	-21%	nt	nt	?	37	-4%
Cc1ccc2oc(C(=O)NCC(c3ccc(Cl)cc3)N3CCOCC3)c(C)c2c1 (stereo not drawn)	?	?	-19%[46.1 µM]	nt	-3	nt
CCN1CCCC1CNC(=O)c1ccc(Sc2ccccc2Cl)c([N+](=O)[O-])c1 (stereo not drawn)	-21%	?	-21%	5.6µM*	?	0%
COc1cccc(CNc2nc3ccccc3n2CCN2CCCCC2)c1OC	-23%	11µM*	?	-4%	66	0%
Cc1cccc(-c2cccc(NC(=O)C3CCCN(C(=O)c4ocnc4C)C3)c2)c1 (stereo not drawn)	21%	?	3.5µM*	?	14	1%
COc1ccc(-c2nc3c(c(=O)[nH]c(=O)n3Cc3ccccc3)n2CCO)cc1	-19%	-1%[46.1 µM]	2.2µM*	-10%	2	1%
CCOC(=O)c1c(-c2ccccc2)csc1NC(=O)c1nc(S(=O)(=O)CC)ncc1Cl	14µM*	?	-17%[46.1 µM]	nt	-98*	nt

Screening data: PubChem BioAssay, National Center for Advancing Translational Sciences (NCATS)
